Targets with a hit are over-represented here; the source holds about 7,900 in all. About 0.6% of all pairs of compound and target were hits.
Compound: c1cn2cc(-c3ccc4cn[nH]c4c3)nc(Nc3ccc(N4CCOCC4)cc3)c2n1 [entospletinib]
Test: log2 fold change, soluble protein after heating vs DMSO (PISA); higher = thermal stabilisation; K562 cells, 10 uM, 30 min; active = over 0.2 and 3.5 SD of the protein, either way, in both replicates (recomputed)
In short: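 Soluble protein was quantified by TMTpro 16plex LC-MS/MS after channel sums were equalised. It was obtained as the supernatant after 21,000xg for 90 min from pooled aliquots of K562 cells (2×10^6 cells/mL, 10 μM compound, 30 min) heated for 3 min across 48°C-58°C and extracted in PBS with 0.5% NP-40 at 4°C. Thermal stability values are relative to control samples and come from duplicates. They are given as log2 fold changes.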

UniProt P49137, sequence (P49137 whole entry, looked up): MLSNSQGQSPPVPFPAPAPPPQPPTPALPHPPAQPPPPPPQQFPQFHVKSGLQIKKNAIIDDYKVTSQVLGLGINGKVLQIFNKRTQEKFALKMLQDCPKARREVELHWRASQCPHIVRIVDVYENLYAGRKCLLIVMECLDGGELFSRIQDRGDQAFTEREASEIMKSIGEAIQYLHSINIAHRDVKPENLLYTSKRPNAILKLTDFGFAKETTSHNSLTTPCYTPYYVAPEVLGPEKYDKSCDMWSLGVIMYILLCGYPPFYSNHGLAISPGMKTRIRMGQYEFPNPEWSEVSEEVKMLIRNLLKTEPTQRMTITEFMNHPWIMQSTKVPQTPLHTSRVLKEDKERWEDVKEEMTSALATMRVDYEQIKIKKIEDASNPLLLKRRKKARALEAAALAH
UniProt Q03252, sequence (Q03252 whole entry, looked up): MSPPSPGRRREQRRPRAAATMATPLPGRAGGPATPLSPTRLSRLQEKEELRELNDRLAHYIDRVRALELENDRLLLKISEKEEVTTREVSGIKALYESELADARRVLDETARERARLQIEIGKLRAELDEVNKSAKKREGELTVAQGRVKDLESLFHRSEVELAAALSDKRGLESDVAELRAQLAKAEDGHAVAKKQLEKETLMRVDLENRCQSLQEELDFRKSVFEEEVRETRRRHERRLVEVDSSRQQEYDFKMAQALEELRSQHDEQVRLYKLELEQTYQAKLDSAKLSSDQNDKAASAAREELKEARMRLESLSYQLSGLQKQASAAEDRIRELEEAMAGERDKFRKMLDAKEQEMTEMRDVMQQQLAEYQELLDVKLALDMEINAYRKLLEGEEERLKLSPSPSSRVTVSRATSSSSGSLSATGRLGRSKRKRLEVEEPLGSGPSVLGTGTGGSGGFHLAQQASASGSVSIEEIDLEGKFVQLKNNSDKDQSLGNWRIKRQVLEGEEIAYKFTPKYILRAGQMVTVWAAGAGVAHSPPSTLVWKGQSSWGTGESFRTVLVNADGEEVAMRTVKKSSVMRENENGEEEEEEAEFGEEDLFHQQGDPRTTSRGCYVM
UniProt P20700, sequence (P20700 whole entry, looked up): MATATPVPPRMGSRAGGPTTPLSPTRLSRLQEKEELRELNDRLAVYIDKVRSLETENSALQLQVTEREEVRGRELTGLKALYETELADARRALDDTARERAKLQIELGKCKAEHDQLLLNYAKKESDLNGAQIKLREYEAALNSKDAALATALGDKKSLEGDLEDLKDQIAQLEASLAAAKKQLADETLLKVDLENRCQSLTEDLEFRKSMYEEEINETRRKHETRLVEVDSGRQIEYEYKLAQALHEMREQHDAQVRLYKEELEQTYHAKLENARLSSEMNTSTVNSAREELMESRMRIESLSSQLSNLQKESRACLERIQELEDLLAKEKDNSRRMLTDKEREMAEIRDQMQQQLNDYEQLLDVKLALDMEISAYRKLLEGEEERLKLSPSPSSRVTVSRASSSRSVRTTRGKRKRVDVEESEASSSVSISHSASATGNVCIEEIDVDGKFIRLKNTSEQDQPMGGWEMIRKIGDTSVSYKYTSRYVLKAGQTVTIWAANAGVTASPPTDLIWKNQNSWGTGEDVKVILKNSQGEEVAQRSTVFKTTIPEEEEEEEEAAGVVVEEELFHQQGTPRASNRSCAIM
UniProt Q16891, sequence (Q16891 whole entry, looked up): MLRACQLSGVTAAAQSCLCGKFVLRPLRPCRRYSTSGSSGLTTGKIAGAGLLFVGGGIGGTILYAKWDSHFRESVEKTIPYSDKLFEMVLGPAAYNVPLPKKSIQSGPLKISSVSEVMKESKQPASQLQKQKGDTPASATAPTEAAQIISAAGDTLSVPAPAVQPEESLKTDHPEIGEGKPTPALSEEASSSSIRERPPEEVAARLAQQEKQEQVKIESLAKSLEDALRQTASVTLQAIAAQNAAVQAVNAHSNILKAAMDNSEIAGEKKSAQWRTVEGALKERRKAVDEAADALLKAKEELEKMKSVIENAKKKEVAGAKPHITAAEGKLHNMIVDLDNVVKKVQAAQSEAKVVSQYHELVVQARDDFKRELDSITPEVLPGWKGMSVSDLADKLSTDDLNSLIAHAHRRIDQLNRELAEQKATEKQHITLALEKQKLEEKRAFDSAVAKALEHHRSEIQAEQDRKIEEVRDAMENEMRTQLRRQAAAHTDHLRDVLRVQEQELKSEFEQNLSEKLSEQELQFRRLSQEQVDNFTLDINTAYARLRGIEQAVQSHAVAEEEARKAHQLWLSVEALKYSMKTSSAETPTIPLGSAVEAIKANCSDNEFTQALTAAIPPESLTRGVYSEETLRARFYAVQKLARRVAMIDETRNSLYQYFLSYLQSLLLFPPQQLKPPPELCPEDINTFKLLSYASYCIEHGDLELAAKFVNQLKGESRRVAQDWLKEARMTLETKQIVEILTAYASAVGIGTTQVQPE
UniProt Q6UB28, sequence (Q6UB28 whole entry, looked up): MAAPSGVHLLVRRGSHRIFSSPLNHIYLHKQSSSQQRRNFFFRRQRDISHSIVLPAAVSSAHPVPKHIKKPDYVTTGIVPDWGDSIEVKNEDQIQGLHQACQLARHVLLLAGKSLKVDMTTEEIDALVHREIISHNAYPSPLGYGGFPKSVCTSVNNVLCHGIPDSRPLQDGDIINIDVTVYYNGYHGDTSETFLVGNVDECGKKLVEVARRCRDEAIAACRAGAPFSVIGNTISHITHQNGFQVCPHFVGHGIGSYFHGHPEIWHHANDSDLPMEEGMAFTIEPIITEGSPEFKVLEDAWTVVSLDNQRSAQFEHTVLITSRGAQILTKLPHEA
UniProt P28290, sequence (P28290 whole entry, looked up): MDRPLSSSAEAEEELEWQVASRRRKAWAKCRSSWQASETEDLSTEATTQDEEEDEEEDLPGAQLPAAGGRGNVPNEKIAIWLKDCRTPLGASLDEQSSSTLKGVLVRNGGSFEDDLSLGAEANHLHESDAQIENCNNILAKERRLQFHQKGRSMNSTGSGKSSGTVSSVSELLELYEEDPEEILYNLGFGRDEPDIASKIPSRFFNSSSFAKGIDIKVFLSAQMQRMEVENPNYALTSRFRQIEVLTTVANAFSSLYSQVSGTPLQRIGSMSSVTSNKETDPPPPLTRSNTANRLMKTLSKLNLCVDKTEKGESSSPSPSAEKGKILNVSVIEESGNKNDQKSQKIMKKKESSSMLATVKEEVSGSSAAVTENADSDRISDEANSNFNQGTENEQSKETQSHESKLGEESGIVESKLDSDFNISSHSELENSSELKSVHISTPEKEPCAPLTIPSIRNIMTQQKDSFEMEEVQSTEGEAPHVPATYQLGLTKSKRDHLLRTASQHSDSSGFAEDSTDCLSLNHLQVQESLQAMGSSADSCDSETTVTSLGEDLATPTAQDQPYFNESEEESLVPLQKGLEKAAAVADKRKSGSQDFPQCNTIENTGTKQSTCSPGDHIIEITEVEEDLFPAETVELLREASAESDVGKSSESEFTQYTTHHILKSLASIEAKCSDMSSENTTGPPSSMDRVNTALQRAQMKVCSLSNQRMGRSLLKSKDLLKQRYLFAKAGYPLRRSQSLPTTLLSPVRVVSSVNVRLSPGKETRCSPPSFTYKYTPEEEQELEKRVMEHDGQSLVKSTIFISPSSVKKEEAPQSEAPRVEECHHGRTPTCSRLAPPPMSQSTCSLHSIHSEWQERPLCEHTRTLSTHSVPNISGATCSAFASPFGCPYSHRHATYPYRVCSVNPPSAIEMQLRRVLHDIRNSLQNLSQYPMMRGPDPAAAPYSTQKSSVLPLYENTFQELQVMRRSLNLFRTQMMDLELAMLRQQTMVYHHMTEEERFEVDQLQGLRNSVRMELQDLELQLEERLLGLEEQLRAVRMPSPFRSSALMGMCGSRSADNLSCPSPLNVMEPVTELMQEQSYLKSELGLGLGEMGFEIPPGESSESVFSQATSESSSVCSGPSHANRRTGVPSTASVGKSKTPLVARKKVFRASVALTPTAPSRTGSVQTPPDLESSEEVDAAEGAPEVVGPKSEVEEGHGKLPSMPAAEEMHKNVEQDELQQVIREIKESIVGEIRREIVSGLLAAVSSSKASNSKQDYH
UniProt P02545, sequence (P02545 whole entry, looked up): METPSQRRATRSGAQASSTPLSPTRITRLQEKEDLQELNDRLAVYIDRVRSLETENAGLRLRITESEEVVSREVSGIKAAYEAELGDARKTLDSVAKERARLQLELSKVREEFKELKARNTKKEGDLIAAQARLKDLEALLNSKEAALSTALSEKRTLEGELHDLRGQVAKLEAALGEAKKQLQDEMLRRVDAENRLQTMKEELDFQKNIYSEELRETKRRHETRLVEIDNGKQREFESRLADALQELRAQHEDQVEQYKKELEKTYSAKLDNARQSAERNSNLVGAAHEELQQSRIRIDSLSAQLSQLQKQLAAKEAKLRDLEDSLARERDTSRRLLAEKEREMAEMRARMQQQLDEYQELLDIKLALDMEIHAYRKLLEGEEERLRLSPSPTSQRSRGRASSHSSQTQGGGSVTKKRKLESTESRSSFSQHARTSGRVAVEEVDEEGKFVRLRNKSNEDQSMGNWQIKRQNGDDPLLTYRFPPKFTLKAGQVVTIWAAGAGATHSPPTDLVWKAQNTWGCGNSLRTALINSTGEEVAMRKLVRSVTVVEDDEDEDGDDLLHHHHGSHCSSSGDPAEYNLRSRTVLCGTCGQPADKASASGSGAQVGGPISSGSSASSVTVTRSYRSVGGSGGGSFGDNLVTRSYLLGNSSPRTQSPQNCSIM
UniProt Q16539, sequence (Q16539 whole entry, looked up): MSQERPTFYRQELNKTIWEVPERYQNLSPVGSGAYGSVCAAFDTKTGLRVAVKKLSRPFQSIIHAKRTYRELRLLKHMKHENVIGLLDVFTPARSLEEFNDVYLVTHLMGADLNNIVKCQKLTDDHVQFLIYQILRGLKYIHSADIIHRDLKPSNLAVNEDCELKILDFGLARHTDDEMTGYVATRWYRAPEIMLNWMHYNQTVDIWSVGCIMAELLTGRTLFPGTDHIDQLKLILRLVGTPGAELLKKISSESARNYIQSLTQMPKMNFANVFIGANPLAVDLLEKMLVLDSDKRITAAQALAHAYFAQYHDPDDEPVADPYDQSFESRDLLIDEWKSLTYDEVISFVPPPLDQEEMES

log2 fold change, inactive:
MAP4K4 isoform 6 (UniProt O95819) -0.103
LMNB1 (UniProt P20700) -0.01
LENG8 (UniProt Q96PV6) 0.131
IMMT isoform 4 (UniProt Q16891) -0.011
LMNA (UniProt P02545) -0.025
MCM10 (UniProt Q7L590) -0.04
KPNA1 (UniProt P52294) 0.022
IP6K1 (UniProt Q92551) -0.029
MAPK14 isoform 2 (UniProt Q16539) -0.032
ILF3 isoform 7 (UniProt Q12906) -0.034
LRBA (UniProt P50851) -0.002
MIER1 isoform 12 (UniProt Q8N108) -0.002
MARK3 (UniProt P27448) -0.024
METAP1D (UniProt Q6UB28) 0.026
ITIH4 (UniProt Q14624) 0.124
MARCKSL1 (UniProt P49006) -0.005
ITPRID2 (UniProt P28290) -0.017
KCNK5 (UniProt O95279) 0.171
LEMD3 (UniProt Q9Y2U8) -0.031
LMNB2 (UniProt Q03252) -0.082
MCUR1 (UniProt Q96AQ8) 0.018
MAP4K5 (UniProt Q9Y4K4) -0.065
LUC7L3 (UniProt O95232) -0.005
LONP2 (UniProt Q86WA8) -0.001
METTL18 (UniProt O95568) 0.072
KIF1B isoform 4 (UniProt O60333) -0.013
IK (UniProt Q13123) 0.015
MED8 isoform 2 (UniProt Q96G25) 0.034
LEO1 (UniProt Q8WVC0) -0.094
LIAS (UniProt O43766) 0.113
MICOS13 (UniProt Q5XKP0) 0.049
KDM1A isoform 2 (UniProt O60341) -0.066
MAPKAPK2 (UniProt P49137) -0.061
LSR (UniProt Q86X29) -0.006

— the supplement of paper PMC10849652
